Assay outcomes from PubChem.
In the library only some 3.1% were active in any assay of this set; here they are far more common.
GLS inh: qHTS for Inhibitors of Glutaminase (GLS); Potency, µM (doses to about 45.5 µM), for inactives: at the highest dose activity change, negative = inhibition, hits mostly inhibitors; AID 624170, 2012; 0.21% of 410,000 active; GLS enzymatic activity, qHTS titration; Glutaminase kidney isoform, mitochondrial (Homo sapiens), O94925; further: potency means the concentration at half of the fitted maximal effect
Target sequence (O94925 whole entry, looked up, canonical isoform): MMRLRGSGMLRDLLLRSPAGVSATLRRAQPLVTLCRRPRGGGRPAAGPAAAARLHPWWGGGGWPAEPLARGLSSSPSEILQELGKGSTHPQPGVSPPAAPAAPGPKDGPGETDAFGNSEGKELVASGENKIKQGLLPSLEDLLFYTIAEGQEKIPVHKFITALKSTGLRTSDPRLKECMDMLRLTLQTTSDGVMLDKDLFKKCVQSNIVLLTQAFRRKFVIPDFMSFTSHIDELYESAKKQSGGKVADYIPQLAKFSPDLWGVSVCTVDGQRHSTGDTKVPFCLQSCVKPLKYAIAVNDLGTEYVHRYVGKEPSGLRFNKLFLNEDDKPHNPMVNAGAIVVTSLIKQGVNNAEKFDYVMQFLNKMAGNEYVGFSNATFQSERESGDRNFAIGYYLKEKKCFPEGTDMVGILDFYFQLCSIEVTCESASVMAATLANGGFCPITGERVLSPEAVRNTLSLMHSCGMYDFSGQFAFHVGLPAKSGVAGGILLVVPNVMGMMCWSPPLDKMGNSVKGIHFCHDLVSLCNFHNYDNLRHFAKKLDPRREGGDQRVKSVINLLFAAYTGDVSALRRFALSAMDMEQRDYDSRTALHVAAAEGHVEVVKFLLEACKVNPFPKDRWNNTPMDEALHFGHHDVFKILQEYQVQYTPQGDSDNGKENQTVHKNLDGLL
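Glutamate formation by hKGA was monitored fluorometrically using coupled glutamate oxidase, HRP and Amplex Red. Substrate was added as 1 mM L-glutamine solution; incubation was 30 min at RT after an initial read.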
VDR inh: Inhibitors of the vitamin D receptor (VDR): qHTS. 0.93% of 400,000 active. Potency, µM, without a hit: max response, negative = inhibition, most hits filed as inhibitors. VDR-SRC2-3 peptide fluorescence polarization, 2 h. AID 504847, 2011. Vitamin D3 receptor (Homo sapiens), P11473; further: potency means the concentration at half of the fitted maximal effect
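Signal is fluorescence polarization, reporting how far test compounds block the interaction of VDR with the SRC2-3 coregulator peptide after a 2 h room-temperature incubation.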
PI4K2A inh: qHTS for small molecular inhibitors of PI4K2A. Phosphatidylinositol 4-kinase type 2-alpha (Homo sapiens), Q9BTU6. purified PI4K2A, ADP-Glo luminescence, 1 h; hits give low values. activity change, negative = inhibition, % at 76.9 µM. 0.13% of 420,000 active. AID 1346378, 2018; in the data active means activity change below about -50%; inconclusive means mostly about -30% to -49%;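 further: -100% = wells without enzyme as full effect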
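Compounds are screened against recombinant PI4K2A using PI as substrate and ATP, the latter dispensed at 300 microM. Reactions run one hour at ambient temperature before ADP-Glo detection; full inhibition defined by wells lacking enzyme.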
KAT2A inh: qHTS Assay for Inhibitors of GCN5L2; 0.21% of 390,000 active; Potency, µM (top dose mostly 58.9 µM), without a hit: at the highest dose activity change, negative = inhibition, hits mostly inhibitors; GCN5L2 HAT assay, ThioGlo1 CoA-SH fluorescence; Histone acetyltransferase KAT2A (Homo sapiens), Q92830; further: potency means the concentration at half of the fitted maximal effect
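qHTS, 1536-well. 20nM enzyme, pH 7.5 HEPES/EDTA/Tween-20 buffer; 15 min compound preinc., RT. Start: 75uM H3(1-25), 70uM AcCoA, 50uM ThioGlo1. Read Ex340/Em540 at t=0 (autofluorescence flag) and t=20 min.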
PLK1 PBD inh: qHTS for Inhibitors of PLK1-PDB (polo-like kinase 1 - polo-box domain): Primary Screen | Serine/threonine-protein kinase PLK1 (Homo sapiens), P53350 | 2.8% of 360,000 active | Potency, µM, for the others: max response, negative = inhibition, actives largely listed as inhibitors | Plk1 PBD binding of FITC phosphopeptide, fluorescence polarization; further: potency means the concentration at half of the fitted maximal effect; series mostly up to about 57 µM; nearly all actives have a fitted effect of over 65% in size
* hit, by the source's call; i = inactive; ? = inconclusive; . = no result given; ! = repeats disagree; [ ] = another dose, or the depositor's remark. Unless noted, the call rests on the fitted dose curve; in most records, active means well fitted curve in the direction sought with a large enough effect; inconclusive means small, poorly fitted or top-dose-only effect, or another doubt; inactive means no such curve, though single readings can be large; an effect the other way counts as inactive or inconclusive. Unless noted, on the % scale 0 is the no-effect control and ±100 the full control effect.

SMILES	GLS inh	VDR inh	PI4K2A inh	KAT2A inh	PLK1 PBD inh
CSCCC(NC(=O)OCc1ccccc1)C(=O)O (stereo unspecified)	5%	-2%	10	-2%	-9%
O=C(O)c1ccc(C=Nn2c(-c3ccc(F)cc3)n[nH]c2=S)cc1	.	.	-3	.	.
COc1ccc(/C=N\n2nnc3ccccc32)cc1	0%	-27%	-59*	-1%	-5%
CCCCC/C=C\C/C=C\CCCCCCCC(=O)NCC(=O)O	.	-2%	.	-2%	.
Cc1ccc(C)c2c1c1ccccc1n2C	6%	9%	0	-4%	2%
COc1ccc(N(C(=O)c2ccc(C(C)(C)C)cc2)S(=O)(=O)c2ccc(Cl)cc2)cc1	-1%	-6%	1	-9%	.
O=C1C(Cl)=C(NCCc2ccccc2)C(=O)c2ccccc21	?	18µM*	-10	.	2.7µM*
C[N+](C)(C)CCOP(=O)(O)OP(=O)([O-])OCC1OC(n2ccc(N)nc2=O)[C@H](O)[C@@H]1O (stereo partly specified)	-1%	.	.	.	.
Cc1nc(CS(=O)(=O)c2ccccc2)cc(N2CCOCC2)n1	?	-26%	-3	-11%	3µM*
COC(=O)c1cc(NC(=O)c2ccccc2)c(=O)oc1C	12%	1%	-4	-3%	?
CCc1cc(SC#N)cc(C)c1NC(=O)CCl	10%	79µM*	-26	-4%	12µM*
CCOC(=O)C1CCN(C(=O)CC(NS(=O)(=O)c2ccc(OC)cc2)C(C)C)CC1 (stereo unspecified)	?	?	0	-1%	3.8µM*
COc1ccc(C(C(=O)NCc2ccccc2)N(C(=O)Cn2nnc3ccccc32)c2cccc(OC)c2)cc1 (stereo unspecified)	7%	8%	-3	1%	.
COc1cc(-c2nc(S(=O)(=O)c3ccc(C)cc3)c(N3CCOCC3)o2)cc(OC)c1OC	9%	79µM*	-1	-27%	-14%
O=c1c2ccc(F)cc2sn1-c1ccccc1	7.1µM*	.	-8	.	3.4µM*
COc1ccc(N2C(=O)C(Cl)=C(Nc3ccccc3OC)C2=O)cc1	15%	-8%	-1	-7%	2%
N#C/C(=C(/O)c1ccccc1F)c1nc2cc(C(F)(F)F)ccc2s1	6%	-2%	-4	-4%	27µM*
COc1ccc(OC2C(=O)N(c3ccc(F)cc3)C2c2ccc(OC)c(OC)c2)cc1 (stereo unspecified)	-13%	11%	-2	-10%	2%
O=C(c1cccc(F)c1F)N1CCCC(c2nc(-c3cccs3)no2)C1 (stereo unspecified)	.	.	0	.	.
O=C(CSc1nnc(-c2cccnc2)n1Cc1ccco1)Nc1ccc(F)cc1Cl	.	.	-4	.	.
CN(C(=O)CC1C(=O)NCCN1Cc1ccccc1C(F)(F)F)C1CCOCC1 (stereo unspecified)	3%	?	-8	-4%	11µM*
CCOC(=O)NC(N(O)c1cccc(Cl)c1)C(Cl)(Cl)Cl (stereo unspecified)	0%	32µM*	5	1%	?
COC(=O)C(CSCc1ccccc1)NC(=O)CSc1nc(C)cc(=O)[nH]1 (stereo unspecified)	1%	15%	-1	-10%	27µM*
Cc1ccc(NC2=NCCC2)cc1Cl	-3%	-4%	-4	-1%	0%
O=C(c1c(F)cccc1F)N1CCC(Oc2cccnc2)CC1	.	.	-2	.	.
SMILES	GLS inh	VDR inh	PI4K2A inh	KAT2A inh	PLK1 PBD inh
COc1ccc(CNc2ccnc(-c3ccccc3Cl)n2)c(OC)c1	.	-6%	.	-29%	.
CCCCCCCCCCCCCCCCCCCCCCCCCCCCCC	.	-3%	.	1%	.
Cn1c(=O)c2c(ncn2CC(=O)N2CCN(c3ccc(F)cc3)CC2)n(C)c1=O	16%	-15%	7	-1%	27µM*
CC(C)OC(=O)c1cc(C(=O)OC(C)C)cc([N+](=O)[O-])c1	-14%[99.4 µM]	.	i	.	.
CCOc1cc2c(C#N)c(N3CCOCC3)nc(N)c2c(N)n1	7%	9%	3	-25%	-7%
COc1ccc(-c2cc(-c3nnc(SCC(=O)N4CCOCC4)n3N)[nH]n2)cc1	.	.	-2	.	.
OC[C@@H](O)[C@H](O)[C@H](O)[C@@H](O)CO	.	.	0	.	.
CCOc1cc(/C=C2\N=C(SCC)SC2=O)cc([N+](=O)[O-])c1OC(C)=O	?	-1%	7	-6%	27µM*
COc1cc(/C=C/C(=O)O[C@H]2CC[C@]34C[C@]35CC[C@]3(C)[C@@H]([C@H](C)CCC=C(C)C)CC[C@@]3(C)C5CCC4C2(C)C)ccc1O (stereo partly specified)	-3%	.	.	.	.
CCOc1ncccc1C(=O)OCC(=O)c1ccc(F)cc1	-18%	?	-6	-6%	17µM*
O=c1[nH]cnc(O)c1C1C=CC=CC=C1	?	40µM*	4	.	-8%
COc1ccccc1C1CC(c2ccc(Cl)cc2)Nc2ncnn21 (stereo unspecified)	76%	-20%	1	0%	27µM*
O=C(CN1CCCc2ccccc21)NC(=O)NC1CCCCC1	1%	-28%	3	6%	27µM*
O=c1c(O)cc(C2Oc3cc(O)cc(O)c3CC2O)cc2c(C3Oc4cc(O)cc(O)c4CC3O)cc(O)c(O)c12 (stereo unspecified)	.	3.5µM*	.	13µM*	.
COCCCN(C(=S)Nc1cc(Cl)cc(Cl)c1)C(C)c1ccncc1 (stereo unspecified)	10%	?	-2	19%	21µM*
CCCCCCCCC(=O)N1C(C)CCC1C (stereo unspecified)	-9%	.	5	.	0%
COC(=O)[C@]12C[C@H](CC(=O)NCc3cccs3)C(=O)N(Cc3ccc(Cl)cc3Cl)C1=C[C@H](C(C)(C)C)O[C@@H]2C	.	.	-2	.	.
COc1ccccc1NC(=S)NC(=O)/C=C/c1ccco1	3%	?	-11	-8%	?
Cc1ccc2c(c1)c1c(c(=O)n(-c3ccccc3C)c(=O)n1Cc1cccc(F)c1)n2C	7%	5%	0	-28%	.
CCOC(=O)[C@@]12CCCC=C1N(CCc1ccc(Cl)cc1)C(=O)[C@H]2CC(=O)NCc1ccccc1	.	.	2	.	.
O=C(Nc1nccs1)C(Br)C(Br)c1ccccc1 (stereo unspecified)	-15%	28µM*	-5	-16%	0.95µM*
CC(C)(c1cc(Br)c(O)c(Br)c1)c1cc(Br)c(O)c(Br)c1	34%	-10%	1	?	27µM*
S=c1nc(-c2cc(Cl)cc(Cl)c2)[nH][nH]1	4%	-20%	-8	-30%	24µM*
